Bioassay records (PubChem)
Most compounds without a hit are left out; they make up all but 1.6% or so of the library.
KCNQ2 inh – inhibitors of rat KCNQ2 potassium channel. O88943. CHO-K1 KCNQ2, FluxOR thallium flux, 20 min; active compounds read low. B-score at 10 µM. actives 1.1% (n = 310,000);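 active means fluorescence ratio B-score at most minus 3 library SDs, with starting brightness B-score within 2 library SDs, cut at about -5.5 in these data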
Target sequence (O88943 whole entry, looked up): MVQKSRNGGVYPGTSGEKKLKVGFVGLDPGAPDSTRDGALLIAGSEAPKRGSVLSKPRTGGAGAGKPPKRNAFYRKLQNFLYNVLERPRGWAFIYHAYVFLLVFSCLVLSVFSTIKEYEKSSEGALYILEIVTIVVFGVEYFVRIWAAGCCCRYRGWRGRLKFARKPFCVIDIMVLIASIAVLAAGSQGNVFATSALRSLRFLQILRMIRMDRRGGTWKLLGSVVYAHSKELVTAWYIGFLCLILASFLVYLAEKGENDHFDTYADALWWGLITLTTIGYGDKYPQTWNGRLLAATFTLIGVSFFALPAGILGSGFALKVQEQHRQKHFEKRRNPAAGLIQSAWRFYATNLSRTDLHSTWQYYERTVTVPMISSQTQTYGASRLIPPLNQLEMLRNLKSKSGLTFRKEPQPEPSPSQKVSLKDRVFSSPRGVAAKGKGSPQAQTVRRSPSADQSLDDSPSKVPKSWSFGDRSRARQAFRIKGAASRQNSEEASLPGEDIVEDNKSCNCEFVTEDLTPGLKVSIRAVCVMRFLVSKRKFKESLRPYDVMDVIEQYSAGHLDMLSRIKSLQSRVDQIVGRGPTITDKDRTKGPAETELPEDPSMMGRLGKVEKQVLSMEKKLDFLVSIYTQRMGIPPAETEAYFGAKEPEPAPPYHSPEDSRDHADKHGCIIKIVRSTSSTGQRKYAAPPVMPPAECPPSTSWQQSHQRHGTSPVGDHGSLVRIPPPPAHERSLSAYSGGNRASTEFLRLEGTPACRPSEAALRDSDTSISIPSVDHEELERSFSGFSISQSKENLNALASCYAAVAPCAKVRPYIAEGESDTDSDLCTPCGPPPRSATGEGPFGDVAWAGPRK
KCNQ2 enhance – enhances the rat KCNQ2 potassium channel. AID 2239. CHO-K1 KCNQ2, FluxOR thallium flux fluorescence; active compounds read high. actives 0.54% (n = 310,000). B-score at 10 µM. O88943;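 active means fluorescence ratio B-score at least 3 SD of library B-scores, with initial fluorescence B-score within 3 of them, cut at about 5.3 in these data; same plate scores as AID 2156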;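 further: B-score of peak minus minimum over baseline fluorescence ratio after K+ and Tl+ stimulus; positive B-score means potentiation of KCNQ2 with more thallium influx and brighter signal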
Numbers stand for hits.

COc1cc(C)nc(NC(=O)NC(=O)c2ccc(C(F)(F)F)cc2)n1 was read as KCNQ2 inh inactive and KCNQ2 enhance inactive.
For O=C1c2ccccc2C(=O)N1CCCCN(C(=O)c1ccc(Cl)s1)c1ccc(Cl)cc1 the results were KCNQ2 inh -5.61 and KCNQ2 enhance inactive.
Screening COc1ccc(-c2cc(C(=O)NCC3CCCO3)c3cc(C)ccc3n2)cc1 (stereo not given) returned KCNQ2 inh -5.6 and KCNQ2 enhance inactive.
For O=[N+]([O-])c1cc(-c2ncccn2)c([N+](=O)[O-])s1 the results were KCNQ2 inh -9.6 and KCNQ2 enhance inactive.
For O=C(Cc1ccsc1)Nc1ccccc1F the results were KCNQ2 inh inactive.
C=CCC1(C(=O)NCCO)CCN(C(=O)OC(C)(C)C)CC1 was read as KCNQ2 inh inactive and KCNQ2 enhance inactive.
Cc1cc(N/N=C/c2cccc([N+](=O)[O-])c2)nc(-n2nc(C)cc2C)n1 was read as KCNQ2 inh inactive and KCNQ2 enhance inactive.
`CCSc1nnc(NC(=O)C2CC(=O)N(Cc3ccccc3)C2)s1` (stereo not given) gave KCNQ2 inh inactive and KCNQ2 enhance inactive.
COCC(=O)N1CCC(Oc2ccc(C(=O)N3CCCCC3COC)cc2)CC1 (stereo not given) was read as KCNQ2 inh inactive.
`Cc1cc(=O)oc2cc(OCC(=O)N(C)C3CCS(=O)(=O)C3)c(Cl)cc12` (stereo not given) gave KCNQ2 inh inactive and KCNQ2 enhance inactive.
Screening O=C1NC2(CCCCCCC2)C(=O)N1Cc1ccc(F)cc1 returned KCNQ2 inh inactive.
`Cc1nc(C)c(NC(=O)OC(C)C)cc1NC(=O)OC(C)C` gave KCNQ2 inh inactive and KCNQ2 enhance inactive.
`Cc1cc(NC(=O)CSc2nnc(COc3cccc(C)c3C)n2Cc2ccco2)no1` gave KCNQ2 inh inactive and KCNQ2 enhance inactive.
For Cc1ccc(S(=O)(=O)N2CCN(C(=O)c3ccc(N4CCCCC4)c([N+](=O)[O-])c3)CC2)cc1 the results were KCNQ2 inh inactive.
For Cc1ccc(NC(=O)c2cnccn2)cc1C the results were KCNQ2 inh inactive.
COc1cc(/C=C/c2ccc3cccc(OC)c3n2)c(OC(C)=O)c([N+](=O)[O-])c1 was read as KCNQ2 inh -5.6 and KCNQ2 enhance inactive.
`Cc1ccc(S(=O)(=O)N(C)CCCC(=O)Nc2ccc(C)cc2C)cc1` gave KCNQ2 inh inactive and KCNQ2 enhance 6.2.
`Cc1ccc(CNC(=O)Cn2cnc(S(=O)(=O)N3CCC(C)CC3)c2)o1` gave KCNQ2 inh inactive and KCNQ2 enhance inactive.
Clc1ccc(-c2noc3c2-c2nc(Cc4cccc5ccccc45)sc2CC3)cc1 was read as KCNQ2 inh inactive and KCNQ2 enhance inactive.
Screening Brc1cccc(CNc2nc3ccccc3n2CCN2CCCCC2)c1 returned KCNQ2 inh inactive.
`COC(=O)C1(C(C[N+](=O)[O-])c2ccc(C)cc2)C(=O)NCC1c1ccco1` (stereo not given) gave KCNQ2 inh inactive.
COc1ccc(-c2cc(C(=O)N(C)CCc3ccc(OC)c(OC)c3)c3ccccc3n2)cc1 was read as KCNQ2 inh -5.6 and KCNQ2 enhance inactive.
Screening COc1c(Cl)cc(-c2noc(C)c2C(=O)NCc2ccccc2)cc1Cl returned KCNQ2 inh inactive and KCNQ2 enhance inactive.
Cc1cc(C(F)F)n2ncc(C(=O)N3CCc4ccccc4C3)c2n1 was read as KCNQ2 inh inactive and KCNQ2 enhance inactive.
For CC(O)CNCCCOc1cccc(C(F)(F)F)c1 (stereo not given) the results were KCNQ2 inh inactive and KCNQ2 enhance inactive.
`O=C(CSCc1ccc(Cl)cc1)NCCSCc1ccco1` gave KCNQ2 inh -6.4 and KCNQ2 enhance inactive.
For COc1ccc(-n2ncc3c2CC(C)(C)CC3NC(=O)c2c(C)cc(=O)oc2C)cc1 (stereo not given) the results were KCNQ2 inh inactive.
Cc1cc(SCC(=O)OC(C)C(=O)N(C)c2ccccc2)nc2ccccc12 (stereo not given) was read as KCNQ2 inh inactive.
O=C(c1cccc(COc2ccc(Cl)cc2Cl)c1)N1CCN(c2ccccn2)CC1 was read as KCNQ2 inh inactive.
Screening CCOc1ccc(CN(C)CC(=O)Nc2cccc3ccccc23)cc1OC returned KCNQ2 inh inactive.
`CCOCCCN(C(=O)c1snc(C(N)=O)c1N)C(C(=O)NC1CCCC1)c1ccc(OC)cc1` (stereo not given) gave KCNQ2 inh inactive and KCNQ2 enhance inactive.
Screening Cc1cc(-c2nnc(CCC(=O)N(C)C(C)c3cccs3)o2)no1 (stereo not given) returned KCNQ2 inh inactive.
`CC(OC(=O)CCCN=C1NS(=O)(=O)c2ccccc21)C(=O)Nc1ccc(F)cc1Cl` (stereo not given) gave KCNQ2 inh inactive and KCNQ2 enhance inactive.
Screening COc1cccc(-c2c(C(=O)N/N=C/c3ccoc3)nnn2-c2nonc2N)c1 returned KCNQ2 inh inactive and KCNQ2 enhance inactive.
Screening O=C(Cc1cccs1)NCCSc1c(-c2ccc(Cl)cc2)[nH]c2ccccc12 returned KCNQ2 inh -7.1 and KCNQ2 enhance inactive.
Cc1ccc(O)c(NC(=O)c2ccc3c(c2)C(=O)N(Cc2cccnc2)C3=O)c1 was read as KCNQ2 inh inactive and KCNQ2 enhance inactive.
`COc1ccccc1C(=O)NC(=S)Nc1cccc2cc(O)ccc12` gave KCNQ2 inh -7.9 and KCNQ2 enhance inactive.
For N#Cc1c(-c2ccccc2F)cc(C2CC2)nc1SCC(=O)c1cccs1 the results were KCNQ2 inh inactive and KCNQ2 enhance 12.
Cc1ccc(NC(=O)c2nc(S(=O)(=O)Cc3ccccc3)ncc2Cl)cc1 was read as KCNQ2 inh inactive and KCNQ2 enhance inactive.
`Cc1nnc(SCC(=O)Nc2c(Cl)cccc2Cl)n(N)c1=O` gave KCNQ2 inh inactive.
Screening O=C(OCCNC(=O)c1ccc2ccccc2n1)c1ccc(F)cc1 returned KCNQ2 inh -7.27 and KCNQ2 enhance inactive.
For N#Cc1cc([N+](=O)[O-])c(-n2nnc3ccccc32)c([N+](=O)[O-])c1 the results were KCNQ2 inh -5.7 and KCNQ2 enhance inactive.
Screening COC(=O)NNC(=O)c1ccc(C(C)(C)C)cc1 returned KCNQ2 inh inactive.
For O=C(NCC1CCCO1)c1cc(-c2ccccc2)nc2ccc(Br)cc12 (stereo not given) the results were KCNQ2 inh -7.4 and KCNQ2 enhance inactive.
For O=C(COC(=O)c1ccc(Cl)cc1O)NC(=O)C1CCCCC1 the results were KCNQ2 inh inactive and KCNQ2 enhance inactive.
O=C(CNC(=O)c1ccccc1)OCc1cc(=O)n2cc(Br)ccc2n1 was read as KCNQ2 inh inactive.
`Cc1cccc(-c2cc(C(=O)Nc3ccc4c(c3)OCCO4)c3ccccc3n2)c1` gave KCNQ2 inh inactive.
O=C(C1=C[C@H](C2CCCCC2)C[C@H](OCc2ccc(CO)cc2)O1)N1CCOCC1 was read as KCNQ2 inh inactive.
Cc1cc(C)cc(OCC(=O)Nc2ccccc2N2CCCCC2)c1 was read as KCNQ2 inh inactive.
`COc1ccc(CNC(=O)CN=C2NC(=O)C(c3ccccc3)(c3ccccc3)N2)cc1` gave KCNQ2 inh -6.09 and KCNQ2 enhance inactive.
CCOC(=O)N1CCC(N2CCN(C3CCCC3)C(CCO)C2)CC1 (stereo not given) was read as KCNQ2 inh inactive and KCNQ2 enhance inactive.
`Clc1ccc(N2CCN(/N=C/c3cccnc3)CC2)cc1` gave KCNQ2 inh inactive and KCNQ2 enhance inactive.
